Among the data in PubChem BioAssay (NCI) are growth values, retold here.

The panel holds about 83,000 compounds, 20% with a hit somewhere; the sample as a whole holds those more often.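 Single-dose data. Exposure time 48 hours. Values below 10 considered active.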 The source made the active and inactive calls.

Some test systems named below: HCT-15 colon; SNB-75 CNS; SNB-19 CNS; U251 CNS; PC-3 prostate; SK-MEL-5 melanoma; UACC-62 melanoma; LOX IMVI melanoma; SK-MEL-28 melanoma.
Holding throughout (experiment): NCI-60 one-dose screen, 48 h (100 = growth as untreated, 0 = no growth, -100 = all killed)
What all share (conditions): 10 µM unless noted

Turning to `CCCCCCCCCCCCCCCCCC(=O)Nc1ccc(OC)cc1`, the growth is 99.1% (inactive) in the test with HCT-15 colon; 144% (inactive) with SNB-75 CNS; 96.2% (inactive) with SNB-19 CNS; 102% (inactive) with U251 CNS; 93.3% (inactive) with PC-3 prostate; 102% (inactive) with SK-MEL-5 melanoma. Moreover, the growth was 97.5% (inactive) in the test on UACC-62 melanoma, 95.9% (inactive) with LOX IMVI melanoma and 110% (inactive) in the test on SK-MEL-28 melanoma.
As to `COc1ccc(C(=O)c2c(N)c(C#N)cn2-c2ccc([N+](=O)[O-])cc2)cc1`, the growth in the test with HCT-15 colon was 104% (inactive); in the test with SNB-75 CNS it was 92.2% (inactive); in the test with SNB-19 CNS it was 100% (inactive); with U251 CNS, 111% (inactive); with PC-3 prostate, 109% (inactive); with SK-MEL-5 melanoma, 102% (inactive). The growth was 93.1% (inactive) in the test with UACC-62 melanoma, 96.3% (inactive) in the test on LOX IMVI melanoma and 112% (inactive) in the test with SK-MEL-28 melanoma.
With `FC(F)(F)c1cc2c(Cl)ncnc2n1CCN1CCOCC1`, the growth in the test on HCT-15 colon was 2.39% (active); in the test with SNB-75 CNS, 53.5% (inactive); in the test on SNB-19 CNS, 43.4% (inactive); in the test with U251 CNS, 78.5% (inactive); with PC-3 prostate, 88.2% (inactive); in the test with SK-MEL-5 melanoma, 88.2% (inactive). The figures for the growth in the test on UACC-62 melanoma, in the test on LOX IMVI melanoma and in the test with SK-MEL-28 melanoma were 64.7% (inactive), -12.7% (active) and 74.1% (inactive), respectively.
Consider `NC(=Nc1ccc(OCCCCCCCCn2cnnn2)cc1)c1ccccc1`, for which the growth was 14.6% (inactive) in the test on HCT-15 colon; 45.4% (inactive) with SNB-75 CNS; 20.8% (inactive) with SNB-19 CNS; 36.2% (inactive) in the test with PC-3 prostate; 28.3% (inactive) in the test on UACC-62 melanoma; 23% (inactive) in the test with LOX IMVI melanoma. The growth in the test on SK-MEL-28 melanoma is 65.1% (inactive).
Consider `O=C1CCC(N2C(=O)c3cccc(NCCOCCOCCOCCC(=O)NCCCC(=O)NC(c4ccc5c(c4)OCO5)c4cc(Cl)c5cccnc5c4O)c3C2=O)C(=O)C1` (configuration not stated), for which the growth in the test on HCT-15 colon was 88.8% (inactive); in the test on SNB-75 CNS, 62.7% (inactive); in the test on SNB-19 CNS it was 28.5% (inactive); in the test on U251 CNS, 27.2% (inactive); with PC-3 prostate it was 32.5% (inactive); in the test with SK-MEL-5 melanoma it was 43.6% (inactive). For the same compound, the growth with UACC-62 melanoma was 0.155% (active); in the test with LOX IMVI melanoma, -37.6% (active); in the test with SK-MEL-28 melanoma, 20.4% (inactive).
In the case of `Cc1oc(-c2ccccc2)nc1CN[C@@H]1C[C@@H]2C[C@H]([C@H]1C)C2(C)C`, the growth with HCT-15 colon is 18.8% (inactive); in the test on SNB-75 CNS, 79.2% (inactive); in the test with SNB-19 CNS, 37.6% (inactive); in the test on U251 CNS it was 41.2% (inactive); in the test with PC-3 prostate, 30.8% (inactive); with SK-MEL-5 melanoma, -94.1% (active). Also, the values for the growth in the test with UACC-62 melanoma, in the test on LOX IMVI melanoma and with SK-MEL-28 melanoma were -32.6% (active), -95.5% (active) and 2.07% (active), respectively.
Consider `CN1CCN(CCS(=O)(=O)Nc2cc(-c3ccc4ncnc(Nc5ccc(F)c(Cl)c5)c4c3)cnc2Cl)CC1`, for which the growth is 24.5% (inactive) with HCT-15 colon; 22.1% (inactive) in the test with SNB-75 CNS; 10.1% (inactive) in the test with SNB-19 CNS; 16.5% (inactive) in the test with U251 CNS; 20.2% (inactive) in the test with PC-3 prostate; -75.9% (active) in the test on SK-MEL-5 melanoma. The growth in the test with UACC-62 melanoma was -3.28% (active); in the test on LOX IMVI melanoma it was -57.5% (active); with SK-MEL-28 melanoma, 4.33% (active).
As to `Clc1ccc2c(NCCNC34CC5CC(CC(C5)C3)C4)ccnc2c1`, the growth in the test on HCT-15 colon is -82% (active); in the test with SNB-75 CNS, -74.9% (active); in the test with SNB-19 CNS, -54.2% (active); in the test on U251 CNS, -61.8% (active); with PC-3 prostate, -5.27% (active); in the test with SK-MEL-5 melanoma it was -96% (active). Also, the growth in the test with UACC-62 melanoma was -89.9% (active); in the test with LOX IMVI melanoma, -91.5% (active); with SK-MEL-28 melanoma, -93.5% (active).
In the case of `CN1C(=O)/C(=C\C(=O)c2cc3ccccc3oc2=O)c2ccccc21`, the growth is 39.7% (inactive) in the test on HCT-15 colon; 96.8% (inactive) in the test with SNB-75 CNS; 78.9% (inactive) with SNB-19 CNS; 42.6% (inactive) with U251 CNS; 84.5% (inactive) in the test on PC-3 prostate; 92.1% (inactive) with SK-MEL-5 melanoma. For the same compound, the growth was 42.6% (inactive) with UACC-62 melanoma, 58.9% (inactive) with LOX IMVI melanoma and 60.8% (inactive) with SK-MEL-28 melanoma.
Turning to `CC1=NN(C2=NC(=O)C(CC(=O)Nc3ccccc3C(F)(F)F)S2)C(c2ccc(N(C)C)cc2)C1` (configuration not stated), the growth in the test with HCT-15 colon is 17.1% (inactive); in the test with SNB-75 CNS, 54.9% (inactive); in the test with SNB-19 CNS, 54.5% (inactive); in the test on U251 CNS, 49.3% (inactive); in the test with PC-3 prostate it was 34.6% (inactive); with SK-MEL-5 melanoma, 43.4% (inactive). For the same compound, the growth in the test with UACC-62 melanoma was 41.4% (inactive); in the test on LOX IMVI melanoma, 46.3% (inactive); in the test with SK-MEL-28 melanoma it was 42% (inactive).
As to `COc1cccc(C(N)=Nc2ccc(OCCCCCCCCn3cncn3)cc2)c1`, the growth was 11.7% (inactive) in the test with HCT-15 colon; 60.8% (inactive) with SNB-75 CNS; 24.6% (inactive) in the test on SNB-19 CNS; 37.7% (inactive) in the test with PC-3 prostate; 27.4% (inactive) in the test with UACC-62 melanoma; 20% (inactive) in the test with LOX IMVI melanoma. Besides, the growth in the test on SK-MEL-28 melanoma is 55.3% (inactive).
Regarding `Cc1nc2sccn2c1-c1nnc(SCC(C)C)o1`, the growth with HCT-15 colon was 77.2% (inactive); with SNB-75 CNS it was 73.7% (inactive); in the test on SNB-19 CNS it was 78.7% (inactive); in the test on U251 CNS it was 78.2% (inactive); with PC-3 prostate, 83.1% (inactive); in the test on SK-MEL-5 melanoma, 89.4% (inactive). Further, the growth with UACC-62 melanoma is 77.2% (inactive); in the test with LOX IMVI melanoma, 91.3% (inactive); in the test with SK-MEL-28 melanoma, 104% (inactive).
As to `Fc1ccccc1CNc1nc(SCCN2CCOCC2)nc2c1cnn2CC(Cl)c1ccc(Br)cc1` (configuration not stated), the growth in the test on HCT-15 colon was -53.3% (active); in the test on SNB-75 CNS, 50.1% (inactive); with SNB-19 CNS, 52.6% (inactive); in the test on U251 CNS it was 37.8% (inactive); in the test on PC-3 prostate, 30.3% (inactive); in the test on SK-MEL-5 melanoma it was -76% (active). Besides, the values for the growth in the test on UACC-62 melanoma, in the test on LOX IMVI melanoma and with SK-MEL-28 melanoma were -4.51% (active), 1.88% (active) and 22% (inactive), respectively.
As to `COc1cc(C2C(C(=O)OCc3ccccc3)=C(C)Nc3nc4ccccc4n32)cc(OC)c1OC` (configuration not stated), the growth with HCT-15 colon was 24.8% (inactive); with SNB-75 CNS it was -38.3% (active); with SNB-19 CNS, 20.4% (inactive); in the test on U251 CNS, 27% (inactive); in the test with PC-3 prostate it was 51.7% (inactive); with SK-MEL-5 melanoma, 17.3% (inactive). In addition, the growth in the test with UACC-62 melanoma is 2.04% (active); in the test on LOX IMVI melanoma it was 12.2% (inactive); in the test with SK-MEL-28 melanoma, 33.9% (inactive).
